# Measurements taken from PubChem BioAssay (NCI).
# Compounds without any hit were thinned out: in the full panel of roughly 79,000, 15% have a hit. A number with no mark means an inactive call. The source made the active and inactive calls. Rule as the data show it: active = growth inhibition above about 70%; inactive = the rest.
# Experiment: NCI Yeast Anticancer Drug Screen. Data for the rad50 strain (AID 155);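 also: 0% = growth of vehicle-only cultures of the same strain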
# Conditions: S. cerevisiae rad50 strain growth inhibition; at 50.0 µM; active compounds read high
# Outline: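 Growth of the mutant yeast was measured after compound exposure and referenced to vehicle-treated cultures.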
row,SMILES,growth inhibition
1,Nc1ccc2c(c1)Oc1ccc(N)cc1O2,-22.8%
2,CCCCOP(O)(=S)OCCCC.[Y],-20.9%
3,COc1c(O)cc2c(c1OC)-c1ccc(SC)c(=O)cc1C(NC(C)=O)CC2 (stereo not given),10.4%
4,C1=C[N-]c2c3c(ccc2=C1)=CC=C[N-]3.C1=C[N-]c2c3c(ccc2=C1)=CC=C[N-]3.C1=C[N-]c2c3c(ccc2=C1)=CC=C[N-]3.[Co+3].[O-][Cl+3]([O-])([O-])O,-8.95%
5,ClCc1nc(-c2ccco2)no1,6.1%
6,CCCCCCCCCCCCCCCC(=O)OCC1OC(OC)C2NP(=O)(N(CCCl)CCCl)OC1C2O (stereo not given),35.4%
7,BrP(Br)(c1ccccc1)(c1ccccc1)c1ccccc1,-1.6%
8,CCCCCSP(SCCCCC)c1ccccc1,79.8% (active)
9,CN=NNc1nc[nH]c1C(N)=O,23.9%
10,ClCCN(CCCN(CCCl)c1ccccc1)c1ccccc1,11.8%
11,CCOC(=O)N[N+]12CCN(CC1)CC2,0.45%
12,CC(O)C[As](=O)(O)c1cccc(Cl)c1 (stereo not given),2.05%
13,CC1(C)OC2OCCC(N=[N+]=[N-])C2O1 (stereo not given),0.85%
14,CC(=O)Nc1cccc([As+](C)(C)C)c1,14.3%
15,O=C(CC(=O)c1ccccc1)c1ccccc1.O=C(CC(=O)c1ccccc1)c1ccccc1.[Pd],20.5%
16,COc1ccc2[se]c(C)nc2c1,-26.2%
17,CC[O-].CC[O-].O=C([CH-]C(=O)c1ccccc1)c1ccccc1.O=C([CH-]C(=O)c1ccccc1)c1ccccc1.[Ti+4],34.3%
18,Oc1cccc(-c2ccccc2)c1,20.5%
19,CN1CCC(O)(c2ccccc2)C(C(O)c2ccccc2)C1 (stereo not given),5.2%
20,COc1cc2c(c(OC)c1OC)-c1ccc(SC)c(=O)cc1[C@@H](NC(C)=O)CC2,-12.4%

row,SMILES,growth inhibition
1,O=C(CC(=O)c1ccccc1)c1ccccc1.[Tl],96.2% (active)
2,C1CC[N-]CC1.C1CC[N-]CC1.[Cl][Pt+2]([Cl])([Cl])[Cl],4.65%
3,NC(=O)c1cccc([As]=O)c1 (stereo not given),-11.4%
4,COc1cccc(C2CC(=O)c3cccn32)c1 (stereo not given),11.3%
5,CC(=O)c1ccc(Br)cc1,2%
6,O=C1Nc2ccccc2C12CNCS2 (stereo not given),5.7%
7,Cc1cccc(CCl)c1,-7.05%
8,O=C1NC(=S)NC(=O)C1=Cc1ccc2ccccc2n1,-7.9%
9,Clc1cccc(Cl)c1C(Cl)Cl,-7.45%
10,O=N[O-].O=N[O-].[Co].[NH-]CC[N-]CCO.[NH-]CC[N-]CCO,37.6%
11,CCOP(O)OCC,0.6%
12,CCC1(c2ccc(C)cc2)C(=O)NC(=S)NC1=O,6.1%
13,N#CN,-9.55%
14,OC[C@@H](O)[C@@H](O)CO,3.2%
15,Cc1ccc(S(=O)(=O)OC2CN3CCC2CC3)cc1 (stereo not given),62.4%
16,O=S(c1ccc(Cl)cc1)c1ccc(Cl)cc1,1.55%
17,O=C([CH-]C(=O)c1ccccc1)c1ccccc1.[CH2-]C.[CH2-]C.[Tl+3],52.3%
18,NC(=O)C(N)C(F)c1ccccc1 (stereo not given),-11.4%
19,CC([NH-])C[NH-].CC([NH-])C[NH-].[Cl-].[Cl-].[Co+3].[O-][Cl+3]([O-])([O-])O (stereo not given),37.5%
20,Clc1cccc2nncc(N3CC3)c12,2%

# Experiment: NCI Yeast Anticancer Drug Screen. Data for the mec2-1 strain (AID 157)
# Conditions: S. cerevisiae mec2-1 strain, at 50.0 µM, active compounds read high
# Outline: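 Each compound was tested on mec2-1 yeast, a strain altered in DNA damage repair or cell cycle control. Growth inhibition is reported relative to vehicle.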
row,SMILES,growth inhibition
1,Nc1ccc2c(c1)Oc1ccc(N)cc1O2,1.2%
2,CCCCOP(O)(=S)OCCCC.[Y],2.95%
3,COc1c(O)cc2c(c1OC)-c1ccc(SC)c(=O)cc1C(NC(C)=O)CC2 (stereo not given),-9.4%
4,C1=C[N-]c2c3c(ccc2=C1)=CC=C[N-]3.C1=C[N-]c2c3c(ccc2=C1)=CC=C[N-]3.C1=C[N-]c2c3c(ccc2=C1)=CC=C[N-]3.[Co+3].[O-][Cl+3]([O-])([O-])O,-16.4%
5,ClCc1nc(-c2ccco2)no1,51.2%
6,CCCCCCCCCCCCCCCC(=O)OCC1OC(OC)C2NP(=O)(N(CCCl)CCCl)OC1C2O (stereo not given),-13.3%
7,BrP(Br)(c1ccccc1)(c1ccccc1)c1ccccc1,-28.8%
8,CCCCCSP(SCCCCC)c1ccccc1,67.3%
9,CN=NNc1nc[nH]c1C(N)=O,32.2%
10,ClCCN(CCCN(CCCl)c1ccccc1)c1ccccc1,12.7%
11,CCOC(=O)N[N+]12CCN(CC1)CC2,-2.65%
12,CC(O)C[As](=O)(O)c1cccc(Cl)c1 (stereo not given),33.9%
13,CC1(C)OC2OCCC(N=[N+]=[N-])C2O1 (stereo not given),-5.35%
14,CC(=O)Nc1cccc([As+](C)(C)C)c1,9.75%
15,O=C(CC(=O)c1ccccc1)c1ccccc1.O=C(CC(=O)c1ccccc1)c1ccccc1.[Pd],4.9%
16,COc1ccc2[se]c(C)nc2c1,-35.1%
17,CC[O-].CC[O-].O=C([CH-]C(=O)c1ccccc1)c1ccccc1.O=C([CH-]C(=O)c1ccccc1)c1ccccc1.[Ti+4],30.9%
18,Oc1cccc(-c2ccccc2)c1,17.2%
19,CN1CCC(O)(c2ccccc2)C(C(O)c2ccccc2)C1 (stereo not given),-21.7%
20,COc1cc2c(c(OC)c1OC)-c1ccc(SC)c(=O)cc1[C@@H](NC(C)=O)CC2,-16.9%

row,SMILES,growth inhibition
1,O=C(CC(=O)c1ccccc1)c1ccccc1.[Tl],91.5% (active)
2,C1CC[N-]CC1.C1CC[N-]CC1.[Cl][Pt+2]([Cl])([Cl])[Cl],-10.3%
3,NC(=O)c1cccc([As]=O)c1 (stereo not given),17.4%
4,COc1cccc(C2CC(=O)c3cccn32)c1 (stereo not given),1.65%
5,CC(=O)c1ccc(Br)cc1,-5.5%
6,O=C1Nc2ccccc2C12CNCS2 (stereo not given),4.55%
7,Cc1cccc(CCl)c1,-46.3%
8,O=C1NC(=S)NC(=O)C1=Cc1ccc2ccccc2n1,-0.6%
9,Clc1cccc(Cl)c1C(Cl)Cl,-17.2%
10,O=N[O-].O=N[O-].[Co].[NH-]CC[N-]CCO.[NH-]CC[N-]CCO,-0.7%
11,CCOP(O)OCC,11.4%
12,CCC1(c2ccc(C)cc2)C(=O)NC(=S)NC1=O,-8.15%
13,N#CN,-17.2%
14,OC[C@@H](O)[C@@H](O)CO,-0.25%
15,Cc1ccc(S(=O)(=O)OC2CN3CCC2CC3)cc1 (stereo not given),-2.95%
16,O=S(c1ccc(Cl)cc1)c1ccc(Cl)cc1,17.9%
17,O=C([CH-]C(=O)c1ccccc1)c1ccccc1.[CH2-]C.[CH2-]C.[Tl+3],35.6%
18,NC(=O)C(N)C(F)c1ccccc1 (stereo not given),2.85%
19,CC([NH-])C[NH-].CC([NH-])C[NH-].[Cl-].[Cl-].[Co+3].[O-][Cl+3]([O-])([O-])O (stereo not given),12.6%
20,Clc1cccc2nncc(N3CC3)c12,23.6%
